# Screens (PubChem BioAssay)
# Most compounds without a hit are left out; they make up all but 12% or so of the library.
# G9a inh – inhibitors of human histone lysine methyltransferase G9a; G9a H3K9 monomethylation, AlphaScreen, 2 h; Q96KQ7; hit rate 8.8% among 350,000; Potency, µM (series often up to 102 µM), actives largely listed as inhibitors; further: nearly all actives have a fitted effect of over 75% in size
#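 Enzyme 20 nM + cpd, 15 min RT; add b-H3K9 pep 500 nM / SAM 20 uM; 2 h RT; anti-H3K9me1 Ab 0.5 ug/mL + SA donor / anti-rabbit acceptor beads 20 ug/mL each, 10 min; AlphaScreen read.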
# HP1b binding inh – inhibitors of HP1-beta chromodomain binding to methylated histone tails. P83916. AlphaScreen HP1-beta / biotin-H3K9me3 peptide binding. Potency, µM (top dose mostly 114 µM), usual class: inhibitors. hit rate 0.56% among 390,000. AID 540317; further: nearly all actives have a fitted effect of over 70% in size
#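 AlphaScreen: HP1-beta (50 nM) preformed 30 min with biotin-H3(1-18)K9me3 peptide (50 nM) in PBS pH 7.4, 0.01% Tween-20. Compound added for 30 min at RT, then streptavidin donor/nickel chelate acceptor beads (10 ug/mL) for 30 min.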
# Sfp PPTase inh – inhibitors of Bacillus subtilis Sfp phosphopantetheinyl transferase. Biochemical Sfp PPTase activity, qHTS. hit rate 3.5% among 310,000. Potency, µM, hits mostly inhibitors;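 further: the enzyme is Sfp with the accession as filed and its product quenches rhodamine fluorescence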
#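 Step 1, compound plus 15 nM Sfp-PPTase, 15 min, room temperature. Step 2, add rhodamine-CoA (5 uM) and BHQ-2-YbbR (12.5 uM). Step 3, read 525/598 nm fluorescence at 0 and 30 min.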
# BAZ2B block – blocks human BAZ2B; Q9UIF8; AlphaScreen BAZ2B-H3K14Ac peptide displacement; hit rate 4.4% among 360,000; AID 504333; Potency, µM (titrated, usually from 114 µM), most hits filed as inhibitors; further: nearly all actives have a fitted effect of over 60% in size
#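 In this displacement format the biotinylated H3(5-23) peptide acetylated at Lys14 serves as ligand at 50 nM, with BAZ2B at 50 nM in PBS pH 7.4 containing 0.01% Tween-20. Donor and acceptor beads are 10 ug/mL final.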
# JMJD2A Tudor – blocks the human JMJD2A Tudor domain. O75164. AlphaScreen JMJD2A-Tudor / H3K4me3 peptide binding. Potency, µM (series often up to 114 µM), most hits filed as inhibitors. hit rate 4.4% among 390,000. AID 504339; further: nearly all actives have a fitted effect of over 50% in size
# A number is an active result; n = inactive; u = inconclusive; x = no result shown; ! = not confirmed by another sample; [ ] = another dose, or the depositor's remark. The call rests on the fitted dose curve; in most records, active means well fitted curve in the direction sought with a large enough effect; inconclusive means small, poorly fitted or top-dose-only effect, or another doubt; inactive means no such curve, though single readings can be large; an effect the other way counts as inactive or inconclusive.
SMILES,G9a inh,HP1b binding inh,Sfp PPTase inh,BAZ2B block,JMJD2A Tudor
COC(=O)C1(CO)NC(c2ccc(C)cc2)C2C(=O)N(c3ccccc3)C(=O)C21 (stereo not given),n,n,n,n,n
COc1ccccc1NC(=O)CSc1nc2ccccc2nc1N1CC(C)OC(C)C1 (stereo not given),x,n,n,n,n
Cc1ccc(/C=C2\SC(=S)N(CCCC(=O)Nc3ccccn3)C2=O)cc1,71µM,n,n,u,u
O=C(Oc1ccc(N2C(=O)C3C4CCC(C4)C3C2=O)cc1)c1ccco1 (stereo not given),n,n,n,n,n
O=C(O)c1ccc(/C=C2/SC(=S)N(Cc3ccccc3)C2=O)cc1,u,n,n,u,u
O=C1C2C3C=CC(CO)(O3)C2C(=O)N1c1ccc(-c2ccccc2)cc1 (stereo not given),1µM,x,5.01µM,n,x
CCOC(=O)c1ccc(NS(=O)(=O)c2cc3c(cc2C)NC(=O)CO3)cc1,50µM,n,n,n,u
COc1ccc(-c2csc(NC(=S)NC(=O)c3cccs3)n2)cc1Br,n,n,n,n,n
Cc1ccc(CN2C(=O)C(CC(C)C)Nc3ncnc(N4CCN(c5ccccc5)CC4)c32)cc1 (stereo not given),x,n,x,x,u
N#CCN1C(=O)C2CCCN2c2ccc(S(=O)(=O)N3CCOCC3)cc21 (stereo not given),20µM,n,u,n,n
COc1ccccc1N1CCN(/N=C/c2ccccc2C(=O)O)CC1,x,n,n,n,n
CS(=O)(=O)Cc1nc2ccccc2oc1=O,39.8µM,n,u,n,n
CCCCCOC(=O)CSc1nc2c(c(=O)[nH]c(=O)n2C)n1CCc1ccccc1,13µM,n,n,n,n
S=c1[nH]c2cc3ccccc3cc2[nH]1,2.24µM,n,56.2µM!,n,n
Cc1ccc(C(=O)Nc2ccc(N3CCOCC3)cc2)cc1,u,n,n,n,n
CCOC(=O)Cn1c(=O)oc2cc(S(=O)(=O)Nc3ccc(N(CC)CC)cc3C)ccc21,39.8µM,n,n,u,u
COc1ccccc1NC(=S)NNC(=O)c1nn(C)c(C)c1Cl,u,n,n,n,n
Cc1cccc(OCCNc2cc(N3CCN(CCO)CC3)ccc2[N+](=O)[O-])c1,45µM,n,n,u,u
N#CC1=C(N)N(c2ccc(F)cc2)C2=C(C1c1ccc(O)cc1)S(=O)(=O)CC2 (stereo not given),4µM,40µM,n,35µM,32µM
COc1ccc(NC2CCCN(C(=O)c3ccc(C)nc3)C2)cc1 (stereo not given),40µM,n,n,n,n
Cc1nc2sc(C(c3ccco3)N3CCN(c4ccccc4F)CC3)c(O)n2n1 (stereo not given),45µM,n,n,n,n
CCOc1ccc2nc(NCCNC(=O)C3CC3)c(C)cc2c1,79µM,n,n,n,n
Cc1cc(NC(=O)c2cc(-c3ccc(OC(C)C)cc3)nc3ccccc23)no1,n,n,n,n,n
CCCCOc1ccc(/C(O)=C2/C(=O)C(=O)N(Cc3cccnc3)C2c2ccncc2)c(C)c1 (stereo not given),45µM,n,n,n,n
C/C=C\C(=O)Nc1cccc(C2=NOC3(C2)C[C@@H](C(N)=O)N(C(=O)c2ccccc2)C3)c1 (stereo not given in full),n,n,n,n,n
SMILES,G9a inh,HP1b binding inh,Sfp PPTase inh,BAZ2B block,JMJD2A Tudor
Cc1ccc(NS(=O)(=O)c2cc3[nH]c(=O)c(=O)[nH]c3cc2C)cc1N(C)C,n,n,x,n,n
Cc1ccccc1-n1c(=O)cc(N2CCN(C(=O)c3ccco3)CC2)[nH]c1=O,u,n,79.4µM,n,n
COc1cccc(C2=CC(=O)CC(C)(C)C2)n1,x,n,x,x,n
Cc1ccc(CNC(=O)C2CCCN(S(=O)(=O)c3ccc4c(ccn4C)c3)C2)cc1 (stereo not given),n,n,x,n,n
NS(=O)(=O)c1cc(C(=O)NCC2CCCCC2)ccc1Cl,n,n,n,n,n
CC1=C(c2ccc(C(C)C)cc2)S(=O)(=O)N=C1N1CCN(C(=O)c2ccco2)CC1,n,n,n,n,45µM
Cc1cc2c(s1)c1cnn(Cc3ccccc3F)c(=O)c1n2Cc1ccccc1F,x,x,x,x,n
COc1cc(/C=C2\SC(=O)N(Cc3ccc(F)cc3)C2=O)cc([N+](=O)[O-])c1O,x,15.8µM,n,8.91µM,28.2µM
COc1cc(NS(=O)(=O)c2ccc(NC(=S)NC(=O)c3sc4cc(F)ccc4c3Cl)cc2)nc(OC)n1,u,u,50µM,n,u
CC1(c2nnc(-c3cccc(Cl)c3)o2)CC(c2cccc([N+](=O)[O-])c2)=NO1 (stereo not given),44.7µM,n,n,n,u
CCN1C(=O)/C(=C\c2nc3ccccc3c(=O)n2-c2ccccc2)c2ccccc21,u,n,n,50µM,45µM
CCC(=O)Nc1ccccc1Oc1ccccc1,n,u,n,n,56.2µM
CC(=O)NC1CC(=O)N(c2ccc3c(c2)OCCO3)C1 (stereo not given),n,n,x,n,n
CCc1nn(-c2ccccc2)c(=S)c2ccccc12,14µM,n,n,u,u
Cc1ccc(-n2c(SCC(=O)c3c(N)n(C4CC4)c(=O)[nH]c3=O)nnc2N2CCOCC2)cc1,n,n,x,n,n
CC(C)N(CC#CCC(O)(c1ccccc1)c1ccccc1)CCO,13µM,n,45µM,79µM,n[11.4 µM]
Cc1nc2cc(N3CCCCC3)c(NC(=O)c3cccnc3)cc2c(=O)n1Cc1ccccc1,n,n,n,n,n
Cc1ccc(C)c(NC(=S)Nc2ncccc2C)c1,32µM,u,u,u,32µM
COc1cccc(CN(C)C(=O)CNC(=O)c2cccs2)c1OC,n,n,x,n,n
Cc1ccc(/C=C2/SC(=S)N(CCCC(=O)Nc3cc([N+](=O)[O-])ccc3O)C2=O)cc1,n[12.7 µM],n,n,n,n
CCN(CC(=O)Nc1ccccc1OC)CC(=O)Nc1ccccc1-c1ccccc1,50µM,u,35µM,28µM,2.2µM
O=C(CCn1c(=S)[nH]c2ccccc2c1=O)NCC1CCCO1 (stereo not given),u,n,n,n,50µM
O=C(CSc1nc(-c2ccc(F)cc2)nc2c1Cc1ccccc1O2)Nc1ccc(C(=O)O)cc1,u,u,n,7.9µM,10µM
Cc1cc(=O)n2[nH]c(COc3ccccc3)nc2n1,40µM,n,n,n,n
